In PubChem BioAssay (NCATS):
“And” between values parts separate entries of the source, which are not always exact repeats. Equal values may be shown once. Results filed as inconclusive are left out. The source made the active and inactive calls. Calls follow the shape of the dose curve; as a rule, active = well fitted cell-killing curve with a large enough effect; inconclusive = small, poorly fitted or top-dose-only effect, or effect the other way; inactive = no such curve, though single readings can be large or run the other way.

Assays:
[1] = Viability qHTS for spleen associated tyrosine kinase inhibitor (SYKi) naive MV4-11 cells (AID 1963823); also: nearly all actives have a fitted effect of over 40% in size
Outline: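 In this viability screen, compounds acted on SYK inhibitor naive MV4-11 cells for three days (72 hr, 37 C). Remaining viable cells were measured by CellTiter-Glo luminescence following a 10 min room-temperature development.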

[2] = Viability qHTS for spleen associated tyrosine kinase inhibitor (SYKi) drug resistant MV4-11 cells (AID 1963824); also: nearly all actives have a fitted effect of over 35% in size
Outline: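 SYK-inhibitor-resistant MV4-11 AML cells were seeded at 500 per well onto compound and cultured 72 hours (37 °C, 5% CO2). CellTiter-Glo was then added, and after 10 min at room temperature, luminescence gave viability.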
Potency is read from the fitted curve at half-maximal effect.

| SMILES | Potency [1] | Potency [2] | viability (% of control) [1] | viability, % of control [2] |
| --- | --- | --- | --- | --- |
| C=C(C)[C@H]1C[C@@H](O)C(=C)CC[C@@H](O)C(=C)[C@@H](O)C1 | inactive | inactive |  |  |
| CC(=O)c1ccc2c(c1)N(CCCN1CCC(CCO)CC1)c1ccccc1S2 | 26.6 µM (active) | 18.8 µM (active) |  |  |
| Cc1c(NC(=O)c2cc3c(s2)CCCC3)cccc1-c1cn(C)c(=O)c(Nc2ccc(C3C(=O)N(C)CCN3C)cc2)n1 (stereo not given) | 20.6 µM (active) and 20.9 µM (active) | 7.31 µM (active) and 16.6 µM (active) |  |  |
| O=C(NCc1cccc(O)c1)c1cc2cc(F)ccc2[nH]1 | 16.4 µM (active) | 13 µM (active) |  |  |
| CCc1cccc(CC)c1-n1c(C=C(C)C)c(C(=O)N2CCNCC2)cc(-c2nc(-c3ccc(C(F)(F)F)cc3)cs2)c1=O | inactive | inactive |  |  |
| COC(=O)C1=CO[C@@H](O[C@@H]2O[C@H](CO)[C@@H](O)[C@H](O)[C@H]2O)[C@H]2[C@@H]1C=C[C@@]21C=C([C@H](C)O)C(=O)O1 | inactive | inactive |  |  |
| C=C(C)C(=O)O[C@H]1C[C@@](C)(O)C2(O)CCC(C)(/C=C3/OC(=O)C(COC)=C31)O2 (stereo not given in full) | 0.718 µM (active) | 0.453 µM (active) |  |  |
| O=C(O)COCCN1CCN([C@H](c2ccccc2)c2ccc(Cl)cc2)CC1 | inactive | inactive |  |  |
| CC(C)CC1NC(=O)C(C(C)c2ccccc2)NC(=O)C(C(C)C)NC(=O)C(C)NC(=O)CCCNC(=O)C(Cc2c[nH]c3ccccc23)NC(=O)C(C)NC1=O (stereo not given) | inactive | inactive |  |  |
| CC1(C)CC2C=C(C(=O)O)C3COC(=O)C(O)(CO)C23C1 (stereo not given) | inactive | inactive |  |  |
| C#Cc1cccc(Nc2nc3cc(C(=O)O)ccc3c3cncnc23)c1 | 5.17 µM (active) | 2.91 µM (active) |  |  |
| C=C1C(O)CC2C(C(=O)O)=COC(OC3OC(CO)C(O)C(O)C3OC(=O)/C=C\c3ccc(O)cc3)C12 (stereo not given) | inactive | inactive |  |  |
| C=C1C(=O)O[C@@H]2C3=C(C)CCC[C@]3(C)CC[C@@]12O | 1.64 µM (active) | 0.731 µM (active) |  |  |
| CCn1c(-c2nonc2N)nc2c(C#CC(C)(C)O)ncc(OCC3CCCNC3)c21 (stereo not given) | 13 µM (active) | 8.2 µM (active) |  |  |
| CC1(C)CC2C(C1)C(C)(O)C13CC1(COC3=O)C2O (stereo not given) | inactive | inactive |  |  |
| C=C(C(=O)O)[C@@H]1CC[C@@]2(C)CC[C@@H](O)C(=C)C2C1 (stereo not given in full) | inactive | inactive |  |  |
| CC(C)Oc1ccc(-c2nc(-c3cccc4c3CC[C@@H]4NCCO)no2)cc1C#N | 11.8 µM (active) | 11.8 µM (active) |  |  |
| C=CCN(/C=C1\C(=O)OC(COC)C2(C)C1=C(O)C(=O)C1=C2C(OC(C)=O)CC2(C)C(=O)CCC12)CC=C (stereo not given) | 13 µM (active) | 20.6 µM (active) |  |  |
| CC[C@H](/C=C/[C@@H](C)[C@H]1CC[C@H]2[C@@H]3CC=C4C[C@@H](O)CC[C@]4(C)[C@H]3CC[C@]12C)C(C)C |  |  | 82.1% [at 4.97 µM] (inactive) | 108% [at 4.97 µM] (inactive) |
| N=c1nc2n(cc1F)C1OC(CO)C(O)C1O2 (stereo not given) | 1.64 µM (active) | 2.59 µM (active) |  |  |
| C[C@H]1[C@H](/C=C/c2ccc(-c3ccccc3C#N)cn2)[C@@H]2[C@@H](C)OC(=O)[C@@H]2C[C@@H]1C | 8.2 µM (active) | 7.31 µM (active) |  |  |
| COc1cc(Nc2nc3c(s2)CCCC3c2ccc(F)cc2)ccc1-n1cnc(C)c1 (stereo not given) | 3.66 µM (active) | 4.61 µM (active) |  |  |
| CN1C/C=C/CCOc2cccc(c2)-c2ccnc(n2)Nc2cccc(c2)C1 | 0.417 µM (active) | 0.206 µM (active) |  |  |
| CC(C)(Cc1ccccc1)NCC(O)c1ccc(O)c(NS(C)(=O)=O)c1 (stereo not given) | inactive | inactive |  |  |
| CNc1cccc(CCOc2ccc3c(c2)CN(CC(F)(F)F)C(=O)[C@H](CC(=O)O)C3)n1 | inactive | inactive |  |  |
| COc1cc2ncnc(Nc3cccc(O)c3)c2cc1OC | 0.411 µM (active) | 0.651 µM (active) |  |  |
| C=C1C(=O)O[C@H]2C3=C(C)CCC[C@]3(C)C(=O)C[C@@H]12 | 1.3 µM (active) | 0.92 µM (active) |  |  |
| C[C@@]1(O)[C@H](O)[C@@H](CO)O[C@H]1n1cnc2c(=O)[nH]c(N)nc21 | inactive | inactive |  |  |
| CC1CCC2C(C(=O)O)=COC(O[C@@H]3O[C@H](CO)[C@@H](O)[C@H](O)[C@H]3O)C12 (stereo not given in full) | inactive | 16.1 µM (active) |  |  |
| CC1(C)CCC2(C(=O)OC3OC(CO)C(O)C(O)C3O)CCC3(C)C(=CCC4C5(C)CCC(OC6OC(C(=O)O)C(OC7OC(CO)C(O)C(O)C7O)C(OC7OC(CO)C(O)C(O)C7O)C6O)C(C)(C)C5CCC43C)C2C1 (stereo not given) |  |  | 77.9% [at 9.25 µM] (inactive) | 109% [at 9.25 µM] (inactive) |
